Among all 320,000 compounds or so, about 2,100 (0.66%) were called active. About 53% were inconclusive and are not listed. Calls come from the whole dose curve; as a rule, active = well fitted inhibition curve with a large enough effect in the signal ratio, with a control signal flat (not every such curve was filed as active); inconclusive = small, poorly fitted or top-dose-only effect, or effect the other way, or a change in a side signal; inactive = flat fitted curve, though single readings scatter; the % refers to the signal ratio. Many of the other results were omitted from the sample, so actives are more common in it than they were.
Potency is the fitted concentration of half-maximal effect.

The test is described as follows: qHTS Assay for Lipid Storage Modulators in Drosophila S3 Cells.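 For cell number change: cells counted by Cell Tracker Red CMTPX staining in the red channel.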 For lipid storage change, negative = inhibition: % is set by controls: 0 for no effect and ±100 for the full control effect. As to conditions: BODIPY lipid droplet fluorescence, 18-24 h, cells fed with added oleic acid; cell number change: measured here: cell count max response; series mostly up to 46.1 µM; lipid storage change, negative = inhibition: at the top concentration. The method in brief: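 Laser-scanning cytometry quantifies lipid droplet accumulation (500–530 nm total intensity; droplet/cell object ratio) in oleic acid-fed (400 uM added) Drosophila S3 cells treated with a concentration series. 20 uM Triacsin C defined 100% inhibition.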
In the case of `O=C(NC(N1CCOCC1)C(Cl)(Cl)Cl)c1cc([N+](=O)[O-])cc([N+](=O)[O-])c1` (stereo not drawn), the “lipid storage change, negative = inhibition” value was 2.11% (inactive).

Take `COc1ccc(-c2cc(C(=O)NC3CCCC3)no2)cc1`: the outcome was inactive and the cell number change was 6.09%.

Regarding `CC(C)CCNC(=O)CN(CC1CCCO1)C(=O)CCC(=O)Nc1nccs1` (stereo not drawn), the “lipid storage change, negative = inhibition” value was 22.3% (inactive) and the cell number change worked out at 9.95%.

For the compound `CN1CCN(C(=O)CCCN2C(=O)/C(=C/c3ccccc3)SC2=S)CC1`, the Potency is 8.2 µM (active) and the cell number change was 3.91%.

As to `O=C(NCc1ccccc1Cl)c1cccc(C(F)(F)F)c1`, the “lipid storage change, negative = inhibition” value is -6.95% (inactive) and the cell number change was -20.2%.

As for `CSc1nnc(-c2ccccc2)n1N`, the “lipid storage change, negative = inhibition” value is 3.24% (inactive) and the cell number change was 9.66%.

On to `COc1ccc(C(C(=O)NC2CCCC2)N(C(=O)c2ccco2)c2ccc3c(c2)OCO3)cc1OC` (stereo not drawn), for which the “lipid storage change, negative = inhibition” value was 17.5% (inactive).

As to `Cc1cc(C(=O)NNC(=S)NCc2ccco2)nn1C`, the outcome was inactive.

With `CCC(=O)c1ccc(OCC(=O)OCC(=O)NC2CCCC2)cc1`, the cell number change came out at -7.74% and the lipid storage change, negative = inhibition was 7.81% [at 0.0737 µM] (inactive).

Regarding `CCOC(=O)C1(CC2CC2)CCN(C(=O)c2cccnc2C)CC1`, the “lipid storage change, negative = inhibition” value is 6.98% (inactive) and the cell number change amounted to 26%.

In the case of `CCC(C)N1CCNCC1` (stereo not drawn), the compound was classed as inactive and the cell number change is 2.58%.

In the case of `CC1CC(C)CN(C(=O)COC(=O)Cc2c[nH]c3ccccc23)C1` (stereo not drawn), the “lipid storage change, negative = inhibition” value was 23% (inactive).

Turning to `CCn1cc([N+](=O)[O-])c(C(=O)N2CCOCC2)n1`, the compound was classed as inactive and the cell number change is -13.3%.

`COCc1c(C(=O)N/N=C/c2c[nH]c3ccccc23)nnn1-c1nonc1N`: the Potency is 0.164 µM (active) and the cell number change turned out to be -1.35%.

For the compound `Cc1ccc(C(=O)NCc2ccco2)cc1S(=O)(=O)N1CCOCC1`, the “lipid storage change, negative = inhibition” value is -5.7% (inactive) and the cell number change stood at -14.2%.

Regarding `CCCNC(=O)C1CCN(S(=O)(=O)c2ccc3nc4c(c(C(=O)O)c3c2)CCCCC4)CC1`, the “lipid storage change, negative = inhibition” value was 18.1% (inactive) and the cell number change was 4.41%.

Regarding `COC(=O)c1cc(CNC(=O)c2sccc2-c2ccccc2)ccc1OC`, the “lipid storage change, negative = inhibition” value is -18.3% (inactive) and the cell number change was -10.7%.

`Cn1ccs/c1=N\S(=O)(=O)c1ccc(Br)cc1`: the “lipid storage change, negative = inhibition” value is -1.49% (inactive).

Regarding `CN1CCN(NC(=S)Nc2ccccc2)CC1`, the “lipid storage change, negative = inhibition” value was -1.16% (inactive) and the cell number change is 5.3%.

As to `O=C(c1nc2ccccn2c1CNCCCn1ncc2ccccc21)N1CCOCC1`, the “lipid storage change, negative = inhibition” value was 7.24% (inactive) and the cell number change was 25.5%.

On to `CC1Cc2ccccc2N1C(=O)CSc1nnc(Cn2nnc3ccccc32)n1C` (stereo not drawn), for which the “lipid storage change, negative = inhibition” value is -0.751% (inactive) and the cell number change is -16.3%.

Consider `CC(=C\c1ccccc1)/C=C1/SC(=S)N(CCC(=O)O)C1=O`, for which the “lipid storage change, negative = inhibition” value is -4.15% (inactive) and the cell number change amounted to 5.93%.

For the compound `O=C(COC(=O)c1ccc[nH]c1=O)NC1CCCc2ccccc21` (stereo not drawn), the “lipid storage change, negative = inhibition” value was -20.5% (inactive) and the cell number change is 6.05%.

For `COc1ccc(NC(=O)Nc2ccc3c(c2)CCC3)c(OC)c1`, the “lipid storage change, negative = inhibition” value is -7.77% (inactive) and the cell number change is 9.57%.

`COc1cc(C(=O)N2CCN(C(=O)C3CC3)CC2)cc(OC)c1OC`: the Potency was 14.6 µM (active) and the cell number change amounted to 0.295%.

`Cc1[nH]c2ccccc2c1SCCNC(=O)c1ccc(S(=O)(=O)N2CCCC2)cc1`: the “lipid storage change, negative = inhibition” value is 15.4% (inactive) and the cell number change stood at -15.8%.

On to `COC(=O)C(C)N(C(=O)c1cccc(Cl)c1)c1c(C)cccc1C` (stereo not drawn), for which the compound was called inactive.

For `CCOC(=O)c1nc(C)n(-c2ccc(Cl)cc2Cl)n1`, the compound was classed as inactive.

For `N=c1c(C(=O)NCc2ccco2)cc2c(=O)n3ccccc3nc2n1C1CCCC1`, the Potency is 0.651 µM (active) and the cell number change is 10.3%.

On to `O=C(NCCCN1CCCCC1)C1CCCN(c2ncnc3c2nc2n3CCCCC2)C1` (stereo not drawn), for which the Potency is 29.1 µM (active) and the cell number change was -4.96%.

Turning to `CC(C)(C)NC(=O)Cn1ccc(=N)c2ccccc21`, the “lipid storage change, negative = inhibition” value is 0.397% (inactive) and the cell number change is -1.29%.

For `COc1cccc(NC(=O)CN2C(=O)NC(C)(CCC(C)C)C2=O)c1` (stereo not drawn), the “lipid storage change, negative = inhibition” value was 16.3% (inactive) and the cell number change worked out at 17.1%.

As for `O=S(=O)(O)c1cc(OS(=O)(=O)c2ccccc2)cc2ccccc12`, the “lipid storage change, negative = inhibition” value is -11.6% (inactive) and the cell number change is 6.99%.

In the case of `Cc1ccccc1C(=O)NC1CCN(CC(=O)NCc2ccc(F)cc2)CC1`, the “lipid storage change, negative = inhibition” value was 0.998% (inactive) and the cell number change was 9.44%.

Regarding `CCOC(=O)N1CCC(NC(=O)c2oc3c(F)cccc3c2C)CC1`, the compound was called inactive and the cell number change is -4.45%.

As for `O=C(COc1ccc(S(=O)(=O)Nc2ccccc2)cc1)NCc1cccnc1`, the “lipid storage change, negative = inhibition” value was -1.07% (inactive) and the cell number change was found to be -1.79%.

Turning to `CC(=O)NCc1cc(-c2ccc(Cl)cc2)no1`, the cell number change was -2.06% and the lipid storage change, negative = inhibition is 0.337% [at 9.22 µM] (inactive).

Consider `O=C1C2C(c3ccccc3)CC=CC2[C@H](c2ccc(C(F)(F)F)cc2)N1Cc1ccccc1` (stereo partly drawn), for which the Potency was 18.4 µM (active).

`Cc1ccc(NC(=O)CSc2ccccc2NC(=O)c2ccccc2)cc1Cl`: the Potency was 20.6 µM (active) and the cell number change was -20%.

With `CCCNc1ccc(S(=O)(=O)N(CC)CC)cn1`, the “lipid storage change, negative = inhibition” value is -12.3% (inactive) and the cell number change stood at 5.83%.

Regarding `COc1ccc(N2C(=S)NC3CS(=O)(=O)CC32)cc1` (stereo not drawn), the “lipid storage change, negative = inhibition” value was 4.54% (inactive) and the cell number change was determined as 0.125%.

As to `Cc1ccc(Cn2ncc(Cl)c(Cl)c2=O)cc1`, the result was inactive and the cell number change worked out at 1.44%.

On to `CCN1CCN(C(CNS(=O)(=O)c2ccc(Br)cc2)c2cccnc2)CC1` (stereo not drawn), for which the “lipid storage change, negative = inhibition” value was 7.69% (inactive) and the cell number change was determined as -9.83%.

The values above are taken from PubChem BioAssay AID2685 (National Center for Advancing Translational Sciences (NCATS), 2010).
